# Assay outcomes deposited in PubChem BioAssay by National Center for Advancing Translational Sciences (NCATS).
# The list is not random: actives were taken first. Their share in the collection is about 4.8%.
# USP1-UAF1 inh – USP1/UAF1 (human) deubiquitinase inhibition | O94782 | AID 743255 | 390,000 compounds, 0.23% hits | Potency, µM (titrated, usually from 57.1 µM), usual class: inhibitors | recombinant USP1/UAF1, Ub-Rhodamine cleavage fluorescence; further: nearly all actives have a fitted effect of over 60% in size
#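 High-throughput fluorogenic screen: 1nM USP1/UAF1 complex, Ub-Rho substrate 150nM final, 50mM HEPES pH 7.8 with 0.5mM EDTA, 0.1 mg/ml BSA, 1mM TCEP and 0.01% Tween-20.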
# USP2a inh – USP2a (human) protease inhibition; USP2 core, Ub-CHOP2 coupled fluorogenic reporter, 485/531; Potency, µM (highest dose often 38.3 µM), most hits filed as inhibitors; 330,000 compounds, 0.01% hits; AID 463254
#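 Deubiquitinase activity read as fluorescence (485/531 nm) after Ub-CHOP2 cleavage activates the enterokinase reporter on its substrate; USP2 core 10nM, Ub-CHOP2 and substrate 25nM each, 30min compound preincubation then 60min RT; data normalized to NEM, curves fitted.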
# IL1B secr inh – inhibitors of inflammasome signaling (IL-1 beta secretion). THP-1 LPS/ATP IL-1B secretion, AlphaLISA, 16 h; hits give low values. activity change, % at 57.5 µM. 360,000 compounds, 4.7% hits. AID 743279; in the data active means activity change below about -50%; inconclusive means mostly about -30% to -49%
#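 Secreted IL-1B measured by AlphaLISA bead assay after 16 h compound exposure of THP-1 cells; compounds (final up to 57.5 uM) added 1 h before LPS (250 ng/mL) and ATP (1.25 mM) stimulation; lower signal means less secretion.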
# ATXN2 expr inh – inhibitors of ATXN2 expression; AID 1745845; Potency, µM (top dose mostly 57 µM), usual class: inhibitors; 360,000 compounds, 0.72% hits; HEK-293 ATXN2-luciferase reporter, luminescence, 24 h; further: nearly all actives have a fitted effect of over 55% in size
#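 ATXN2-luciferase reporter cells (luciferase flanked by upstream and downstream ATXN2 gene portions) were treated 24 h at 37 °C with compounds at up to 57 uM. SteadyGlo luminescence gave expression; GF-AFC fluorescence gave viability.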
# ATXN viability – cell viability loss in ATXN counter-screen | S2 cells (HEK-293 line with an ATXN2-luciferase reporter) viability, CellTiter-Fluor protease fluorescence, 24 h | Potency, µM (series often up to 56.7 µM), actives largely listed as cytotoxic | 400,000 compounds, 0.49% hits | AID 651635; further: nearly all actives have a fitted effect of over 40% in size
# Numbers stand for hits; 0 = inactive; ? = inconclusive; - = no result given; ! = repeats disagree; [ ] = another dose, or the depositor's remark. Unless noted, the call rests on the fitted dose curve; in most records, active means well fitted curve in the direction sought with a large enough effect; inconclusive means small, poorly fitted or top-dose-only effect, or another doubt; inactive means no such curve, though single readings can be large; an effect the other way counts as inactive or inconclusive.
SMILES,USP1-UAF1 inh,USP2a inh,IL1B secr inh,ATXN2 expr inh,ATXN viability
C[C@@H]1C(=O)O[C@H]2C[C@@]34[C@H]5C[C@@H](C(C)(C)C)[C@]36[C@@H](OC(=O)[C@@H]6O)O[C@@]4(C(=O)O5)[C@]21O,0,0,0,0,0
COc1ccc(NP(=O)(Oc2cccc(C)c2)Oc2cccc(C)c2)cc1OC,0,0,0,-,0
CC[C@@H](C(=O)[C@@H](C)[C@@H](O)[C@H](C)[C@@H]1O[C@@H]([C@@H](CC)C(=O)O)CC[C@@H]1C)[C@H]1O[C@]2(C=C[C@@H](O)[C@]3(CC[C@@](C)([C@H]4CC[C@](O)(CC)[C@H](C)O4)O3)O2)[C@H](C)C[C@@H]1C,0,-,-111,4.5µM,5.6µM
CCN1C[C@]2(COC)CC[C@H](O)[C@@]34[C@@H]5C[C@H]6[C@@H](OC)[C@H]5[C@](O)(C[C@@H]6OC)[C@@](O)([C@@H](OC)[C@H]23)[C@@H]14,-,-,-,-,0
Clc1cccc(CNCCc2c[nH]c3ccccc23)c1,0,0,-92,0,0
Cc1cccc(NP(=O)(Oc2ccccc2)Oc2ccccc2)c1C,0,0,-89,0,0
C[C@@H]1[C@H]2Cc3ccc(O)cc3[C@]1(C)CCN2C,-,-,-,-,0
CCOC(=O)[C@]12Cc3ccc(C)cc3[C@H]1N(C1CCCCC1)C(=O)c1ccccc12,-,-,-118,11µM,13µM
CN1[C@H]2CC[C@@H]1[C@@H](C(=O)O)[C@@H](OC(=O)c1ccccc1)C2,-,-,-,-,0
COc1cc2nc(N(C)C)c(CNCCc3c[nH]c4ccccc34)cc2c(OC)c1OC,-,-,-,-,0
C=CCN1C(=O)/C(=C/c2ccc(Br)s2)C(=O)NC1=S,?,0,-99,-,0
CCCOC(=O)Cc1ccc(OCC(=O)N(CC)CC)c(OC)c1,-,-,-,0,0
Cc1cccc(OP(=O)(Nc2ccc(F)cc2)Oc2cccc(C)c2)c1,0,0,-72,0,0
C=CCC1(C(C)CC)C(=O)NC(=O)NC1=O (centres undefined),-,-,-,0,0
CCOC(=O)C1(c2ccccc2)CCN(CC(=O)Nc2ccc(C)cc2)CC1,0,0,0,-,0
C[C@]12COC(=O)C[C@@H]1CC[C@@H]1[C@H]2CC[C@@]2(C)[C@H]1CC[C@]2(C)O,-,-,-,0,-
CCCC[C@@H](C)C[C@@H](C)C(=O)N(C)[C@@H](CC(C)C)C(=O)N[C@H](C(=O)N(C)[C@H](C(=O)N1C[C@@H](O)C[C@H]1C(=O)N1C(=O)C=C[C@@H]1C)C(C)C)C(C)OC(C)=O (some centres undefined),?,0,-113,?,-
C[N+]1([O-])[C@@H]2CC[C@H]1CC(OC(=O)C(CO)c1ccccc1)C2 (some centres undefined),-,-,-,-,0
COc1ccc(C2=NCC(=O)N(CC(=O)NCc3ccco3)c3sc4c(c32)CCCC4)cc1OC,0,0,-56,0,?
N#CC(C#N)=Cc1ccc(C=C(C#N)C#N)cc1,?,0,-83,?,?
CC(O)CN1CCN(CC(=O)[O-])CCN(CC(=O)[O-])CCN(CC(=O)[O-])CC1.[Gd+3] (centres undefined),-,-,-,0,0
O=C1NC(=S)N(C2CC2)C(=O)/C1=C/c1ccc2c(c1)CCN2CCCCl,0,0,-78,0,0
CC(=O)C1CCC2C3CCC4CC(O)CCC4(C)C3CCC12C (centres undefined),0,0,0,0,?
COc1cc([C@@H]2c3cc4c(cc3[C@@H](O)C3COC(=O)C32)OCO4)cc(OC)c1O (some centres undefined),-,-,-,0,-
O=C(Nc1ccc(OC(F)(F)F)cc1)C1CCN(S(=O)(=O)c2cccs2)CC1,0,-,-,?,?
SMILES,USP1-UAF1 inh,USP2a inh,IL1B secr inh,ATXN2 expr inh,ATXN viability
CC1CCN(C(CC(=O)c2ccccc2)C(=O)c2ccccc2)CC1 (centres undefined),?,-,-67,?,0
CN1C(=O)/C(=C/c2ccc(Cl)s2)C(=O)NC1=S,0,0,-97,?,16µM
CC1(C)C[C@H]2C=C(C=O)[C@]3(C=O)C[C@]3(C)[C@H]2C1,0,0,-108,3.5µM,7.1µM
O=C(O)CSCC(=O)N(Cc1ccccc1)c1nc(-c2ccccc2)c(-c2ccccc2)s1,?,0,0,0,0
C=CCC1([C@H](C)CCC)C(=O)NC(=O)NC1=O,-,-,-,0,0
CC1=CC2OC3CC4OC(=O)C=CC=CC(C(C)O)OCC(O)C5(C)OC5C(=O)OCC2(CC1O)C4(C)C31CO1 (centres undefined),0,-,-117,0.11µM,?
Cc1ccc(CNC(=O)C(=O)NCC(c2cccnc2)N2CCN(c3ccc(F)cc3)CC2)cc1 (centres undefined),0,-,-,?,0
